About 7,900 targets were measured; listed, in parts, are those with a hit and a random draw of the rest. About 0.6% of all pairs of compound and target were hits.
Columns and labels:
Assay in all cases: log2 fold change, soluble protein after heating vs DMSO (PISA); higher = thermal stabilisation; K562 cells, 10 uM, 30 min; active = over 0.2 and 3.5 SD of the protein, either way, in both replicates (recomputed)
[1] = compound: CS(=O)(=O)c1ccc(-c2cnc(N)c(C(=O)Nc3ccccc3)n2)cc1
Procedure, shortened: (§1)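 K562 cells at 2×10^6 cells/mL were treated for 30 min with 10 μM compound, and aliquots were heated for 3 min over 48°C-58°C before pooling. Extraction used PBS with 0.5% NP-40 at 4°C, and soluble protein was the supernatant after 21,000xg for 90 min, measured by TMTpro 16plex LC-MS/MS with channel sums equalised. Thermal stability values, relative to control samples and from duplicates, are log2 fold changes.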

crizotinib = compound: C[C@@H](Oc1cc(-c2cnn(C3CCNCC3)c2)cnc1N)c1c(Cl)ccc(F)c1Cl [crizotinib]
Procedure, shortened: as §1

[2] = compound: C[C@@H]1COCCN1C2=NC(=NC(=C2)C3(CC3)S(=O)(=O)C)C4=C5C=CNC5=CC=C4
Procedure, shortened: as §1

[3] = compound: C[C@H](C1=CC=C(C=C1)C(=O)NC2=C3C=CNC3=NC=C2)N
Procedure, shortened: as §1

duvelisib = compound: C[C@H](Nc1ncnc2nc[nH]c12)c1cc2cccc(Cl)c2c(=O)n1-c1ccccc1 [duvelisib]
Procedure, shortened: as §1

gandotinib = compound: Cc1cc(Nc2cc(CN3CCOCC3)c3nc(C)c(Cc4ccc(Cl)cc4F)n3n2)n[nH]1 [gandotinib]
Procedure, shortened: as §1

tozasertib = compound: Cc1cc(Nc2cc(N3CCN(C)CC3)nc(Sc3ccc(NC(=O)C4CC4)cc3)n2)n[nH]1 [tozasertib]
Procedure, shortened: as §1

[4] = compound: Cc1cc(SCc2sc(-c3ccc(C(F)(F)F)cc3)nc2C)ccc1OCC(=O)O
Procedure, shortened: as §1

doramapimod = compound: Cc1ccc(-n2nc(C(C)(C)C)cc2NC(=O)Nc2ccc(OCCN3CCOCC3)c3ccccc23)cc1 [doramapimod]
Procedure, shortened: as §1

ispinesib = compound: Cc1ccc(C(=O)N(CCCN)[C@@H](c2nc3cc(Cl)ccc3c(=O)n2Cc2ccccc2)C(C)C)cc1 [ispinesib]
Procedure, shortened: as §1

UniProt Q7Z7A4, sequence (Q7Z7A4 whole entry, looked up): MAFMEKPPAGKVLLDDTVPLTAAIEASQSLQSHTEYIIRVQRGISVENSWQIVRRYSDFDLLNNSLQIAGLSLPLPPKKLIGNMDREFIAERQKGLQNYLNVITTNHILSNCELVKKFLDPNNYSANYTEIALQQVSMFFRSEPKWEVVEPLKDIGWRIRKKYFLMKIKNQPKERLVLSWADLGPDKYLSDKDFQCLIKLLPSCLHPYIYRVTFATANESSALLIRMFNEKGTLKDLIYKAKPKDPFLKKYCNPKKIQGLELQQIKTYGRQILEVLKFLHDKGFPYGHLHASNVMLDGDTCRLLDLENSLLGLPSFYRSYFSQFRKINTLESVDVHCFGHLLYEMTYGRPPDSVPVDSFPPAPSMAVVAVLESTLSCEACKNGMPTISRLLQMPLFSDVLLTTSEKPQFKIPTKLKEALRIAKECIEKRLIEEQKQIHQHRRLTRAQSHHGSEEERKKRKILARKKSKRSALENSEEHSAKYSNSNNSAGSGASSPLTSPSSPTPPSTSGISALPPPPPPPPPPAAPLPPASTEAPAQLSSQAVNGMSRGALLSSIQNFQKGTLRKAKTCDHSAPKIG
UniProt Q16513, sequence (Q16513 whole entry, looked up): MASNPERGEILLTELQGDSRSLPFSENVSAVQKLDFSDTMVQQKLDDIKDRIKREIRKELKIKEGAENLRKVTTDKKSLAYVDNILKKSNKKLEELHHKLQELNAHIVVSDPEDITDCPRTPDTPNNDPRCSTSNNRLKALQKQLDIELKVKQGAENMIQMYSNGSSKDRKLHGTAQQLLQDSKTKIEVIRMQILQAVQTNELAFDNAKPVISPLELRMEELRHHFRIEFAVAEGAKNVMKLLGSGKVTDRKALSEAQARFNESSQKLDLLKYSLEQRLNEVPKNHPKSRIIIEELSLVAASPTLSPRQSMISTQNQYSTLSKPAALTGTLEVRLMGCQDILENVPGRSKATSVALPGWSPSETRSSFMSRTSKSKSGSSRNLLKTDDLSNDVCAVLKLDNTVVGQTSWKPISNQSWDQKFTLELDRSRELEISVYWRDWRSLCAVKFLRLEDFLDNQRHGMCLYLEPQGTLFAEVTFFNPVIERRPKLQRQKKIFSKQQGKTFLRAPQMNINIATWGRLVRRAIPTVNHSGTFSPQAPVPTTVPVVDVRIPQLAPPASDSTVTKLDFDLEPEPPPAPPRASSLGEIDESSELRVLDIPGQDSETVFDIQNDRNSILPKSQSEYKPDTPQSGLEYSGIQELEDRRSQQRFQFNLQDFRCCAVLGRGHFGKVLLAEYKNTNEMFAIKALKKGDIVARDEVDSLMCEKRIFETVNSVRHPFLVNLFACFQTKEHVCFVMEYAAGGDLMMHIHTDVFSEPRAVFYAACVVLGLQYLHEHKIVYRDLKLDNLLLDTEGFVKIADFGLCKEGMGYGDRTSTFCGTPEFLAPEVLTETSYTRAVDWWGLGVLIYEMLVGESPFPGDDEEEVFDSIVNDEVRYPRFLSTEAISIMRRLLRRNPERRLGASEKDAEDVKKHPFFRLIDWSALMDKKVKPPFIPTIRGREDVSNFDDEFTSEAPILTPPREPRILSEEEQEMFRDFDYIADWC
UniProt O75439, sequence (O75439 whole entry, looked up): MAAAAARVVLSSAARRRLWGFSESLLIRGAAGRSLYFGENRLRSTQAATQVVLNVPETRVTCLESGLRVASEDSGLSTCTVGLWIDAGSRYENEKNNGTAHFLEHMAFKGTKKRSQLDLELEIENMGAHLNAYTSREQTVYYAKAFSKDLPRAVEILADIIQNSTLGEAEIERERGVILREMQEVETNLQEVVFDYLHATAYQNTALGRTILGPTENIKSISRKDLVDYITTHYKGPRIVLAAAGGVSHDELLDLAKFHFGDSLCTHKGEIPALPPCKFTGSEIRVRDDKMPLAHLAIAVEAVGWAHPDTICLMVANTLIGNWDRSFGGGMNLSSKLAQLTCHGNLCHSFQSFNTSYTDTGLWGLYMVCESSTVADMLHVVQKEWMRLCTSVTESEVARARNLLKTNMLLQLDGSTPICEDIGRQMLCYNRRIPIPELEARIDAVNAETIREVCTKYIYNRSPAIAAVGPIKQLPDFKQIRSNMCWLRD
UniProt P46020, sequence (P46020 whole entry, looked up): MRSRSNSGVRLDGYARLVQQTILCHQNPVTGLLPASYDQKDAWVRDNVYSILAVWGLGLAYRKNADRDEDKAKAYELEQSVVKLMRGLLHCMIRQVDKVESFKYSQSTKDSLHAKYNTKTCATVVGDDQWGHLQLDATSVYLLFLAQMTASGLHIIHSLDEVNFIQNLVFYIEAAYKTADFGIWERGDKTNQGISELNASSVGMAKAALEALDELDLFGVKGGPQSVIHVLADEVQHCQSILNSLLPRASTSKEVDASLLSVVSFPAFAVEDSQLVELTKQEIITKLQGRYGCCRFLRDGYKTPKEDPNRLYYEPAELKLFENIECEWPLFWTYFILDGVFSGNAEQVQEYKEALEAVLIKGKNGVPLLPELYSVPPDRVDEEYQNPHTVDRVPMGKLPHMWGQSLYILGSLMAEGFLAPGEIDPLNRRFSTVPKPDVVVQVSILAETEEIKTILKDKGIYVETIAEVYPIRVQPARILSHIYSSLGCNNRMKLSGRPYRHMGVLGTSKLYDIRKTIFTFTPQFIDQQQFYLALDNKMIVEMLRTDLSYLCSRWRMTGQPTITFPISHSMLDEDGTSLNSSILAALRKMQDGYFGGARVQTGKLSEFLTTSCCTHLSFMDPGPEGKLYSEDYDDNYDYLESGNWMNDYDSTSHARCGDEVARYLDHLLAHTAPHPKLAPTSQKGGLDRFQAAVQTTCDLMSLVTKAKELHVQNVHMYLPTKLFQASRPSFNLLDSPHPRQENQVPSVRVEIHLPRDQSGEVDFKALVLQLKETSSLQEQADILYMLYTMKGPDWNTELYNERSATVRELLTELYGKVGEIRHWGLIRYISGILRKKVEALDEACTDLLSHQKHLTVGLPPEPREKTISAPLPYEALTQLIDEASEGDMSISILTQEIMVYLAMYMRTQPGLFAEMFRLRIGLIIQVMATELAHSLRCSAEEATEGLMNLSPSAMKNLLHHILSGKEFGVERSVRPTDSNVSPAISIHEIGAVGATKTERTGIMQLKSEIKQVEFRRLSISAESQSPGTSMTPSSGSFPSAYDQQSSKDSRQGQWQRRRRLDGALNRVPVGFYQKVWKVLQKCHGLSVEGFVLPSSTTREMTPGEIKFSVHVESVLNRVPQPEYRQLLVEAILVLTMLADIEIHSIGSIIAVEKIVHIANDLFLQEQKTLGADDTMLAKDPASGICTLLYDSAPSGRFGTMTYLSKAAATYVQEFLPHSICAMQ
UniProt Q9BTU6, sequence (Q9BTU6 whole entry, looked up): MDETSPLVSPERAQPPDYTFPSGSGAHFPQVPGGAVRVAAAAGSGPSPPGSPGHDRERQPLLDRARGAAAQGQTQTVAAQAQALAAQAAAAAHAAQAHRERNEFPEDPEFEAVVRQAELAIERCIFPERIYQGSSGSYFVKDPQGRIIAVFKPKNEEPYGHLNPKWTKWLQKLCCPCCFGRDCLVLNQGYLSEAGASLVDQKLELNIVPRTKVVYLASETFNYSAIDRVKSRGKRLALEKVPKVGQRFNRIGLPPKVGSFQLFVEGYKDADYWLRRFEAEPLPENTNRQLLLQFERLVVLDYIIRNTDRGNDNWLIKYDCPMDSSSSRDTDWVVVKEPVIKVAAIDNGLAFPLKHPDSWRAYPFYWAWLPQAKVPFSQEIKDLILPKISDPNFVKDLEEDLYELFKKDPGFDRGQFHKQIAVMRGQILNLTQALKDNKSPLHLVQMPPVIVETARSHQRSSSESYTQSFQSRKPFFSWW
UniProt Q86TP1, sequence (Q86TP1 whole entry, looked up): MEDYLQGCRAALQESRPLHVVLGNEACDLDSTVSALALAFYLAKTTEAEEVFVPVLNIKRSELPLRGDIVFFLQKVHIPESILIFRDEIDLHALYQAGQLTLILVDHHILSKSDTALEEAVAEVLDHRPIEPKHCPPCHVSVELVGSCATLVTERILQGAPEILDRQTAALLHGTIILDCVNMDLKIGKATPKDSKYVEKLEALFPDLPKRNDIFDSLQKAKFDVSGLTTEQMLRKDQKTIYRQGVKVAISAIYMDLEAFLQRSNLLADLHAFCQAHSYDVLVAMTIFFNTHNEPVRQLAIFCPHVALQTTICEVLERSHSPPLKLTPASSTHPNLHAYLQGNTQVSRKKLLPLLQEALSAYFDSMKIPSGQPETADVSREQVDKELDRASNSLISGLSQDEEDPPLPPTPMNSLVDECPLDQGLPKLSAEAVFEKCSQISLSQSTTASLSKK
UniProt Q96A00, sequence (Q96A00 whole entry, looked up): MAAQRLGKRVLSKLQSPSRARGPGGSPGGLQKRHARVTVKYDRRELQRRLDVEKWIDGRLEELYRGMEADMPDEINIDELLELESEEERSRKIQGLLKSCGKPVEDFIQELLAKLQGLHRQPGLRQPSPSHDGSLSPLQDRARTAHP

Target	log2 fold change [1]	log2 fold change (crizotinib)	log2 fold change [2]	log2 fold change [3]	log2 fold change (duvelisib)	log2 fold change (gandotinib)	log2 fold change (tozasertib)	log2 fold change [4]	log2 fold change (doramapimod)	log2 fold change (ispinesib)
PKN1 isoform 2 (UniProt Q16512)	0.03 (inactive)	-0.233 (inactive)	-0.015 (inactive)	-0.12 (inactive)	0.001 (inactive)	-0.165 (inactive)	-0.052 (inactive)	0.075 (inactive)	0.022 (inactive)	-0.065 (inactive)
POLR2M (UniProt Q6EEV4)	-0.03 (inactive)	-0.021 (inactive)	0.16 (inactive)	-0.078 (inactive)	-0.024 (inactive)	–	-0.039 (inactive)	-0.061 (inactive)	-0.04 (inactive)	–
POLR3D (UniProt P05423)	0.088 (inactive)	-0.035 (inactive)	-0.064 (inactive)	0.112 (inactive)	0.011 (inactive)	-0.056 (inactive)	-0.063 (inactive)	-0.085 (inactive)	0.022 (inactive)	-0.05 (inactive)
PTP4A2 (UniProt Q12974)	-0.001 (inactive)	0.047 (inactive)	0.026 (inactive)	-0.01 (inactive)	-0.057 (inactive)	–	0.017 (inactive)	0.05 (inactive)	-0.047 (inactive)	0.154 (inactive)
PHC3 isoform 7 (UniProt Q8NDX5)	-0.068 (inactive)	-0.194 (inactive)	0.317 (inactive)	0.073 (inactive)	–	–	–	–	0.131 (inactive)	–
PRKAB1 (UniProt Q9Y478)	0.013 (inactive)	-0.252 (active)	0.029 (inactive)	-0.063 (inactive)	0.01 (inactive)	-0.057 (inactive)	-0.013 (inactive)	0.069 (inactive)	0.013 (inactive)	-0.013 (inactive)
PRKACB isoform 2 (UniProt P22694)	-0.009 (inactive)	-0.145 (inactive)	0.033 (inactive)	-0.039 (inactive)	0.009 (inactive)	-0.091 (inactive)	-0.02 (inactive)	0.047 (inactive)	0.028 (inactive)	-0.043 (inactive)
PHKA1 (UniProt P46020)	-0.036 (inactive)	-0.05 (inactive)	-0.048 (inactive)	0.189 (inactive)	-0.074 (inactive)	-0.015 (inactive)	0.279 (inactive)	0.075 (inactive)	0.037 (inactive)	-0.07 (inactive)
POLR2C (UniProt P19387)	0.019 (inactive)	0.127 (inactive)	-0.062 (inactive)	0.163 (inactive)	0.032 (inactive)	–	0.017 (inactive)	0.113 (inactive)	0.012 (inactive)	0.034 (inactive)
PLCL1 (UniProt Q15111)	0.112 (inactive)	-0.03 (inactive)	0.074 (inactive)	-0.263 (inactive)	–	-0.14 (inactive)	-0.015 (inactive)	–	-0.08 (inactive)	-0.162 (inactive)
PTPMT1 (UniProt Q8WUK0)	0.086 (inactive)	-0.546 (active)	0.039 (inactive)	-0.026 (inactive)	0.118 (inactive)	-0.125 (inactive)	-0.001 (inactive)	0.109 (inactive)	-0.036 (inactive)	-0.429 (active)
PRPF38A (UniProt Q8NAV1)	-0.029 (inactive)	0.018 (inactive)	0.017 (inactive)	0.009 (inactive)	0.037 (inactive)	-0.042 (inactive)	-0.071 (inactive)	0.017 (inactive)	0.006 (inactive)	-0.024 (inactive)
PMPCB (UniProt O75439)	0.012 (inactive)	0.015 (inactive)	0.054 (inactive)	-0.081 (inactive)	0.055 (inactive)	-0.096 (inactive)	-0.019 (inactive)	-0.019 (inactive)	0.009 (inactive)	-0.034 (inactive)
PPP1R14A (UniProt Q96A00)	0.078 (inactive)	0.011 (inactive)	0.005 (inactive)	0.003 (inactive)	0.06 (inactive)	0.106 (inactive)	-0.017 (inactive)	-0.049 (inactive)	-0.086 (inactive)	0.319 (inactive)
PRPF3 (UniProt O43395)	0.009 (inactive)	-0.025 (inactive)	0.114 (inactive)	0.193 (inactive)	0.053 (inactive)	-0.067 (inactive)	0.007 (inactive)	0.174 (inactive)	-0.024 (inactive)	0.025 (inactive)
PNN (UniProt Q9H307)	-0.043 (inactive)	-0.154 (inactive)	0.022 (inactive)	-0.05 (inactive)	0.034 (inactive)	0.012 (inactive)	–	-0.003 (inactive)	-0.032 (inactive)	-0.08 (inactive)

Target	log2 fold change [1]	log2 fold change (crizotinib)	log2 fold change [2]	log2 fold change [3]	log2 fold change (duvelisib)	log2 fold change (gandotinib)	log2 fold change (tozasertib)	log2 fold change [4]	log2 fold change (doramapimod)	log2 fold change (ispinesib)
PPP1R35 (UniProt Q8TAP8)	-0.025 (inactive)	-0.036 (inactive)	0.179 (inactive)	-0.037 (inactive)	-0.071 (inactive)	0.044 (inactive)	0.007 (inactive)	0.025 (inactive)	0.024 (inactive)	-0.058 (inactive)
PSMB9 (UniProt P28065)	0.259 (inactive)	0 (inactive)	0.075 (inactive)	0.066 (inactive)	–	0.126 (inactive)	–	–	0.084 (inactive)	–
PI4K2A (UniProt Q9BTU6)	0.031 (inactive)	-0.185 (inactive)	0.032 (inactive)	0 (inactive)	0.043 (inactive)	-0.004 (inactive)	-0.009 (inactive)	0.001 (inactive)	0.015 (inactive)	-0.244 (active)
PELO (UniProt Q9BRX2)	0.026 (inactive)	-0.15 (inactive)	-0.037 (inactive)	0.158 (inactive)	0.011 (inactive)	-0.096 (inactive)	0.001 (inactive)	0.07 (inactive)	0.077 (inactive)	-0.336 (inactive)
PDIK1L (UniProt Q8N165)	0.009 (inactive)	-0.082 (inactive)	-0.003 (inactive)	0.029 (inactive)	0.086 (inactive)	–	-0.094 (inactive)	0.017 (inactive)	0.085 (inactive)	0.039 (inactive)
PGGT1B (UniProt P53609)	0.093 (inactive)	0.04 (inactive)	0.002 (inactive)	-0.05 (inactive)	0.046 (inactive)	-0.011 (inactive)	0.006 (inactive)	-0.143 (inactive)	-0.028 (inactive)	0.043 (inactive)
PRKCG (UniProt P05129)	0.078 (inactive)	-0.005 (inactive)	0.188 (inactive)	0.028 (inactive)	0.244 (inactive)	-0.149 (inactive)	-0.04 (inactive)	0.11 (inactive)	-0.029 (inactive)	0 (inactive)
PRMT3 (UniProt O60678)	-0.067 (inactive)	-0.137 (inactive)	-0.002 (inactive)	-0.058 (inactive)	-0.028 (inactive)	-0.156 (inactive)	0.002 (inactive)	0.111 (inactive)	-0.037 (inactive)	-0.02 (inactive)
PKN2 (UniProt Q16513)	0.025 (inactive)	-0.191 (inactive)	0.067 (inactive)	-0.057 (inactive)	0.027 (inactive)	-0.058 (inactive)	–	0.133 (inactive)	0.035 (inactive)	-0.028 (inactive)
PRUNE1 (UniProt Q86TP1)	-0.011 (inactive)	-0.064 (inactive)	-0.002 (inactive)	-0.026 (inactive)	-0.047 (inactive)	-0.071 (inactive)	0.097 (inactive)	0.056 (inactive)	0.008 (inactive)	-0.018 (inactive)
QRICH1 (UniProt Q2TAL8)	-0.01 (inactive)	-0.2 (inactive)	0.07 (inactive)	0.016 (inactive)	0.143 (inactive)	–	0.171 (inactive)	0.014 (inactive)	-0.077 (inactive)	0.006 (inactive)
PIK3CD (UniProt O00329)	-0.019 (inactive)	0.009 (inactive)	0.034 (inactive)	0.14 (inactive)	0.233 (inactive)	–	0.049 (inactive)	-0.11 (inactive)	0.042 (inactive)	-0.029 (inactive)
PSMC4 (UniProt P43686)	0 (inactive)	0.007 (inactive)	-0.056 (inactive)	0.06 (inactive)	-0.076 (inactive)	-0.011 (inactive)	0.04 (inactive)	0.001 (inactive)	0.02 (inactive)	-0.02 (inactive)
PXK (UniProt Q7Z7A4)	-0.06 (inactive)	-0.139 (inactive)	0.032 (inactive)	-0.026 (inactive)	-0.023 (inactive)	-0.042 (inactive)	-0.024 (inactive)	0.011 (inactive)	-0.025 (inactive)	-0.203 (inactive)
PIP4K2B (UniProt P78356)	0.63 (active)	-0.01 (inactive)	0.048 (inactive)	-0.072 (inactive)	0.028 (inactive)	-0.031 (inactive)	-0.025 (inactive)	-0.009 (inactive)	-0.055 (inactive)	-0.007 (inactive)
PUM1 (UniProt Q14671)	–	-0.079 (inactive)	–	-0.362 (inactive)	-0.187 (inactive)	0.207 (inactive)	0.019 (inactive)	0.203 (inactive)	0.041 (inactive)	–
